Source: PubChem (National Center for Advancing Translational Sciences (NCATS))
Compounds with a hit are over-represented: about 11% of the library has one in this group of screens.
L3MBTL1 inh = qHTS Assay for the Inhibitors of L3MBTL1; Potency, µM (top dose mostly 57.1 µM), hits mostly inhibitors; 230,000 tested, 0.66% active; AlphaScreen L3MBTL1–H3K9me1 peptide binding; further: nearly all actives have a fitted effect of over 60% in size
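First, the protein-peptide complex forms for 30 min at room temperature (L3MBTL1 50 nM, biotinylated H3K9me1 peptide 75 nM). Next, compounds are pin-transferred and incubated 30 min. Finally, AlphaScreen beads are added and read after 30 min.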
BAZ2B block = qHTS Assay for Inhibitors of BAZ2B | Bromodomain adjacent to zinc finger domain protein 2B (Homo sapiens), Q9UIF8 | AlphaScreen BAZ2B-H3K14Ac peptide displacement | Potency, µM (titrated, usually from 114 µM), actives largely listed as inhibitors | 360,000 tested, 4.4% active; further: nearly all actives have a fitted effect of over 60% in size
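AlphaScreen luminescence quantifies BAZ2B engagement of H3K14Ac peptide; the protein and biotinylated peptide are both at 50 nM final, buffer PBS pH 7.4 with 0.01% Tween-20, all steps at room temperature.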
JMJD2A Tudor inh = qHTS Assay for Inhibitors of JMJD2A-Tudor Domain | Lysine-specific demethylase 4A (Homo sapiens), O75164 | AlphaScreen JMJD2A-Tudor / H3K4me3 peptide binding | Potency, µM (titrated, usually from 114 µM), usual class: inhibitors | 390,000 tested, 4.4% active; further: nearly all actives have a fitted effect of over 50% in size
HP1b chromo inh = HTS for Inhibitors of HP1-beta Chromodomain Interactions with Methylated Histone Tails | Chromobox protein homolog 1 (Homo sapiens), P83916 | AlphaScreen HP1-beta / biotin-H3K9me3 peptide binding | Potency, µM (titrated, usually from 114 µM), most hits filed as inhibitors | 390,000 tested, 0.56% active | AID 540317, 2011; further: nearly all actives have a fitted effect of over 70% in size
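AlphaScreen: HP1-beta (50 nM) preformed 30 min with biotin-H3(1-18)K9me3 peptide (50 nM) in PBS pH 7.4, 0.01% Tween-20. Compound added for 30 min at RT, then streptavidin donor/nickel chelate acceptor beads (10 ug/mL) for 30 min.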
PI5P4Ka inh = qHTS for Inhibitors of phosphatidylinositol 5-phosphate 4-kinase (PI5P4K); Phosphatidylinositol 5-phosphate 4-kinase type-2 alpha (Homo sapiens), P48426; PI5P4Kalpha enzyme, ADP-Glo luminescence, 60 min; stronger effect = lower value; max response, %; 330,000 tested, 1.2% active; active means max response of -50% or lower; inconclusive means between -30% and -50%; inactive means -30% or higher; further: value at the top dose of about 77 µM
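qHTS, 1536-well: enzyme/substrate mix, compound by pin tool, 5 microM ATP final; RT 60 min; ADP-Glo reagents 1 (45 min) then 2 (30 min); luminescence.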
G9a inh = qHTS Assay for Inhibitors of Histone Lysine Methyltransferase G9a. G9a H3K9 monomethylation, AlphaScreen, 2 h. Potency, µM (top dose mostly 102 µM), usual class: inhibitors. 350,000 tested, 8.8% active. AID 504332, 2011; further: nearly all actives have a fitted effect of over 75% in size
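Quantitative HTS format: methyltransferase activity on a biotin-tagged H3K9 peptide is measured by AlphaScreen, using a rabbit anti-monomethyl-H3K9 antibody with streptavidin donor and anti-IgG acceptor beads. Final levels are 20 nM enzyme, 500 nM peptide, 20 uM SAM; 2 h RT.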
Numbers stand for hits; [ ] = another dose, or the depositor's remark. Unless noted, the call rests on the fitted dose curve; in most records, active means well fitted inhibition curve with a large enough effect; inconclusive means small, poorly fitted or top-dose-only effect; inactive means no such curve, though single readings can be large or run the other way.

Screening C/C=C/c1ccc(OCCCCN2CCN(CC)CC2)c(OC)c1 returned L3MBTL1 inh inactive, BAZ2B block 25µM, JMJD2A Tudor inh 20µM, HP1b chromo inh inconclusive and PI5P4Ka inh inactive.
For Cc1cc2oc(C(=O)Nc3sc4c(c3C(=O)NCc3ccco3)CCC4)cc(=O)c2cc1C the results were BAZ2B block inactive, JMJD2A Tudor inh inactive, HP1b chromo inh inactive and G9a inh inactive.
For Cc1ccc(Cn2c(C(=O)NCc3ccccc3Cl)cc3sccc32)cc1 the results were BAZ2B block inactive, JMJD2A Tudor inh inactive, HP1b chromo inh inactive and G9a inh inconclusive.
For COc1ccccc1-c1nc(C#N)c(N2CCN(c3ccccc3)CC2)o1 the results were L3MBTL1 inh inconclusive, BAZ2B block 11µM, JMJD2A Tudor inh inconclusive, HP1b chromo inh inconclusive, PI5P4Ka inh inactive and G9a inh inconclusive.
CCOc1cc(-c2nnc(SCC(=O)NCc3ccccc3)nc2-c2ccc(OC)c(OCC)c2)ccc1OC was read as BAZ2B block 50.1µM, JMJD2A Tudor inh inconclusive, HP1b chromo inh inactive and G9a inh 7.94µM.
For COc1ccc(C2CC(=O)N(CC(=O)Nc3ccc(C(F)(F)F)cc3)c3ccccc3S2)cc1 (centres undefined) the results were BAZ2B block inactive, JMJD2A Tudor inh inactive, HP1b chromo inh inactive and G9a inh inactive.
Screening C=Cc1ccc(Cn2c(=O)n(CC3CCC(C(=O)NC(C)C)CC3)c(=O)c3sccc32)cc1 (centres undefined) returned BAZ2B block inactive, JMJD2A Tudor inh inactive, HP1b chromo inh inactive and G9a inh inactive.
Screening Cc1ccc(Cl)cc1N1CCN(C(=O)CN(c2ccccc2)S(=O)(=O)N(C)C)CC1 returned BAZ2B block 45µM, JMJD2A Tudor inh inactive[11.4 µM], HP1b chromo inh inactive, PI5P4Ka inh inactive and G9a inh inactive.
`CCC1=NN2C(=N)/C(=C\c3cccn3-c3ccc(C)c(C)c3)C(=O)N=C2S1` gave L3MBTL1 inh inactive, BAZ2B block inactive, JMJD2A Tudor inh inconclusive, HP1b chromo inh inactive, PI5P4Ka inh inactive and G9a inh inactive.
`CCn1c(C)nc2cc(C(=O)N/N=C/c3ccc(O)c(O)c3O)ccc21` gave L3MBTL1 inh 2.2µM, BAZ2B block 11µM, JMJD2A Tudor inh 6.3µM, HP1b chromo inh 8.9µM, PI5P4Ka inh -74 and G9a inh 2µM.
For CC1CCN(S(=O)(=O)c2cccc(-c3nnc(-c4cccnc4)o3)c2)CC1 the results were BAZ2B block inactive, JMJD2A Tudor inh 28µM, HP1b chromo inh inactive, PI5P4Ka inh inactive and G9a inh inactive.
For Cc1ccc(CNC(=O)C2=CCN(S(=O)(=O)c3ccc(C)cc3)CC2)cc1 the results were L3MBTL1 inh inactive, BAZ2B block inactive and G9a inh 32µM.
CCC(C(=O)NCCCN(CC)CC)n1ncn2c(cc3occc32)c1=O (centres undefined) was read as BAZ2B block inactive, JMJD2A Tudor inh inactive, HP1b chromo inh inactive and G9a inh inconclusive.
For COc1ccc(C(=O)CSc2nc(C)cc(=O)[nH]2)cc1 the results were L3MBTL1 inh inactive, BAZ2B block inactive, JMJD2A Tudor inh inactive, HP1b chromo inh inactive, PI5P4Ka inh inactive and G9a inh 25µM.
Screening CN(C)c1cc2c(c(N(C)C)c1)C(=O)c1ccccc1C2=O returned L3MBTL1 inh 18µM, BAZ2B block 8.9µM, JMJD2A Tudor inh inconclusive, HP1b chromo inh inconclusive, PI5P4Ka inh inactive and G9a inh 10µM.
`C=CC[n+]1c(-c2ccc(Cl)cc2Cl)csc1Nc1c(C)n(C)n(-c2ccccc2)c1=O` gave L3MBTL1 inh inactive, BAZ2B block 40µM, JMJD2A Tudor inh inconclusive, HP1b chromo inh inconclusive, PI5P4Ka inh inactive and G9a inh inconclusive.
For Cc1ccc(NC(=O)c2oc3ccccc3c2NC(=O)C2CCCCC2)cc1 the results were BAZ2B block inactive, JMJD2A Tudor inh 79µM, HP1b chromo inh inactive and G9a inh inactive.
O=C1c2oc3ccccc3c(=O)c2C(c2cccnc2)N1Cc1ccco1 (centres undefined) was read as L3MBTL1 inh inactive, BAZ2B block inactive, JMJD2A Tudor inh inactive, HP1b chromo inh inactive and G9a inh 25µM.
For O=C(O)c1ccc(C2NCC(c3ccccc3Cl)c3c2[nH]c2ccccc32)cc1 (centres undefined) the results were L3MBTL1 inh inactive, BAZ2B block inactive, JMJD2A Tudor inh inconclusive, HP1b chromo inh inactive, PI5P4Ka inh inactive and G9a inh inactive.
For Cc1ccc(NC(=O)CSc2nc(-c3ccco3)nc3cc(=O)[nH]n23)c(Cl)c1 the results were BAZ2B block 45µM, JMJD2A Tudor inh inconclusive, HP1b chromo inh inactive and PI5P4Ka inh inconclusive.
Cc1cc(C)nc(-n2nc(C)cc2NC(=O)c2cccc(S(=O)(=O)N3CCCCC3)c2)n1 was read as L3MBTL1 inh inactive, BAZ2B block inactive and G9a inh 8.9µM.
OC(COCc1cccs1)CN1CCN(c2cccc(Cl)c2)CC1 (centres undefined) was read as L3MBTL1 inh inactive, BAZ2B block 50µM, JMJD2A Tudor inh 2.8µM, HP1b chromo inh inconclusive, PI5P4Ka inh inactive and G9a inh 10µM.
`COCCn1c(-c2ccc(OC)cc2)cnc1SCC(=O)Nc1ccc(OC)cc1OC` gave L3MBTL1 inh inactive, BAZ2B block 44.7µM, JMJD2A Tudor inh inactive, HP1b chromo inh inactive, PI5P4Ka inh inactive and G9a inh inconclusive.
Screening COc1cc(C(=O)Nc2ccc(NC(=O)c3cccc(Cl)c3)nc2)cc(OC)c1OC returned BAZ2B block inactive, JMJD2A Tudor inh inactive, HP1b chromo inh inactive, PI5P4Ka inh inactive and G9a inh inactive.
COc1cccc(CNC(=O)Nc2cccs2)c1 was read as L3MBTL1 inh inactive, BAZ2B block inactive, JMJD2A Tudor inh inactive, HP1b chromo inh inactive, PI5P4Ka inh inactive and G9a inh 44.7µM.
For CCCN(C(=O)CCc1nc(-c2ccc(OC)cc2)no1)c1ccccc1F the results were BAZ2B block inactive, JMJD2A Tudor inh inactive, HP1b chromo inh inactive and G9a inh inactive.
Screening Oc1ccc(Br)cc1C1C=C(c2ccc3c(c2)OCO3)NC(c2ccc(F)c(Br)c2)N1 (centres undefined) returned JMJD2A Tudor inh inconclusive and HP1b chromo inh inactive.
`COc1ccc(/C=N/Nc2ncc(Br)cn2)c(OC)c1` gave L3MBTL1 inh inactive, BAZ2B block inactive, JMJD2A Tudor inh 50µM, HP1b chromo inh inactive, PI5P4Ka inh inconclusive and G9a inh inactive[12.7 µM].
`COc1ccc(C(=O)c2cn(CC(=O)Nc3cc(C)ccc3C)c3nc(C)ccc3c2=O)cc1` gave BAZ2B block inactive, JMJD2A Tudor inh inactive, HP1b chromo inh inactive and G9a inh inactive.
